Records with an inconclusive call do not appear. Activity calls are given as the source filed them. Unless noted, the call rests on the fitted dose curve; in most records, active means well fitted curve in the direction sought with a large enough effect; inconclusive means small, poorly fitted or top-dose-only effect, or another doubt; inactive means no such curve, though single readings can be large; an effect the other way counts as inactive or inconclusive.

Assay [1] in a line: Cellular Toxicity (caspase-3) HepG2 (AID 654). Further: potency means the concentration at half of the fitted maximal effect.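 On caspase-3 activation: cells exposed to compound for 16 hours before reading.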 Particulars: HepG2 caspase-3 activation, luminescence; series mostly up to 92.2 µM. The gist of the method: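 Concentration-response AC50 values reflect caspase-3/7 induction in HepG2 cells after 16 hours of compound exposure, quantified by luminescence from liberated aminoluciferin and referenced to 100 uM tamoxifen as full stimulation.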

Assay [2] in a line: Cellular Toxicity (caspase-3) Jurkat (AID 655).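 Further: cells exposed to compound for 16 h at 37 °C before reading.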 Further: potency means the concentration at half of the fitted maximal effect. The conditions noted are these: Jurkat caspase-3 activation, luminescence; series mostly up to 92.2 µM. In short, it runs like this:
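Caspase 3/7 activation is scored as increased luminescence in Jurkat cells cultured with compound for 16 hours in complete medium. AC50 values come from Hill fits of qHTS concentration-response data normalized to DMSO and 100 uM tamoxifen controls.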

Assay [3] in a line: Cellular Toxicity (caspase-3) HUV-EC-C (AID 656). Particulars: HUV-EC-C cells, caspase-3 activation (apoptosis), vehicle = 0, 100 µM tamoxifen = 100%; series mostly up to 92.2 µM. The gist of the method: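 Read-out: luminescence proportional to caspase 3/7 activity, measured 20 min after adding Caspase-Glo 3/7 reagent. Cells (HUV-EC-C) had received compound for 16 hr at 37°C. Increases relative to DMSO and 100 uM tamoxifen gave concentration-response AC50 values.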

Assay [4] can be described thus: Cellular Toxicity (caspase-3) SHSY5Y (AID 657). Further: potency means the concentration at half of the fitted maximal effect. Particulars: SH-SY5Y caspase-3 activation; series mostly up to 91.7 µM. In short, it runs like this:
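Cells plated and incubated 5 h at 37 °C, dosed over a concentration range, incubated 16 h, then given Caspase-Glo 3/7 reagent for 1 h at room temperature before luminescence reading. Staurosporine (10 uM) defined full stimulation.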

Assay [5] can be described thus: Cellular Toxicity (caspase-3) BJ (AID 658). Particulars: BJ fibroblasts, luminescence, normalized: DMSO 0%, staurosporine 100%; series mostly up to 91.7 µM. The gist of the method: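 qHTS, BJ fibroblasts, 1000 cells/well; 5 hr preincubation, 16 hr compound, 37 °C; Caspase-Glo 3/7 reagent, 1 hr RT; luminescence. DMSO = 0%, 10 uM staurosporine = 100%. Hill-equation AC50.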

A short description of assay [6]: Cellular Toxicity (caspase-3) MRC-5 (AID 659). The conditions noted are these: MRC-5 cells, luminescence, normalized: DMSO 0%, 10 µM staurosporine 100%; series mostly up to 91.7 µM. From the text:
NIH Chemical Genomics Center [NCGC]
NIH Molecular Libraries Screening Centers Network [MLSCN]
National Institutes of Environmental Health Sciences [NIEHS]
National Toxicology Program [NTP]
We have developed a 1536-well cell-based assay for quantitative high throughput screening (qHTS) against a number of cell lines to determine in vitro caspase 3/7 activity of small molecules. This particular assay uses the MRC-5 cell line which is derived from human normal lung fibroblasts.
NCGC Assay Protocol Summary:
The Caspase-Glo 3/7 assay (Promega) is a homogeneous method to measure caspase-3 and caspase-7 activities in cultured cells. The quantitation of caspase 3/7 activity is based on the cleavage of a peptide-aminoluciferin substrate. After caspase cleaves the substrate the free aminoluciferin is liberated and serves as the substrate of luciferase, which generates the light. The luminescent signal is proportional to amount of caspase 3/7 activity present.
Using the Caspase-Glo 3/7 assay, the amount of caspase 3/7 activity was measured in the MRC-5 line with complete culture medium following compound treatment for 16 hours. The assay was performed in opaque white 1536-well plates. In the screen, tamoxifen and staurosporine were used as positive controls. Library compounds were measured for their ability to cause the activation of caspase 3/7 in the cell line, as reflected by an increase in luminescence signal, in a concentration-dependent manner. Data were normalized to the controls for basal activity (DMSO only) and 100% stimulation (10 uM staurosporine). AC50 values were determined from concentration-response data modeled with the standard Hill equation.
qHTS protocol for caspase 3/7 assay in MRC-5 cells
[Step] [Parameter] [Value] [Description]
1. Reagent; 5 uL; 1500 MRC-5 cells/well
2. Time; 5 hr; 37 °C incubation
4. Controls; 23 nL; Tamoxifen 0.23 uM to 100 uM & staurosporine 1.4 pM to 100 uM
5. Time; 16 hr; 37 °C incubation
6. Reagent; 5 uL; Caspase-Glo 3/7 reagent
7. Time; 1 hr; Room Temperature
8. Detection; Luminescence; Viewlux plate reader
Keywords: caspase 3/7, apoptosis, MRC-5 cell line, luminescence, NTPHTS, NTPHTS_NCGC, NIEHS, EPA, DSSTox, MLSMR, MLSCN, NIH Roadmap, qHTS, NCGC

Assay [7] is described as follows: Cellular Toxicity (caspase-3) Mesangial (AID 660).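 Further: cells exposed to compound for 16 h before the caspase read.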 Further: potency means the concentration at half of the fitted maximal effect. The conditions noted are these: mesangial cells; Potency: caspase-3 activation; series mostly up to 91.7 µM. In short, it runs like this: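 AC50 values come from Hill-equation fits of caspase 3/7 activation, measured as Caspase-Glo luminescence in human glomerular mesangial cells exposed to compound for 16 h at 37 °C; 100% set by 100 uM tamoxifen.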

Assay [8] is described as follows: Cellular Toxicity (caspase-3) SK-N-SH (AID 661). Further: potency means the concentration at half of the fitted maximal effect. Particulars: SK-N-SH caspase-3 activation, qHTS; series mostly up to 91.7 µM. The gist of the method: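 Apoptosis readout in SK-N-SH neuroblastoma: Caspase-Glo 3/7 luminescence following 16 hr treatment in complete culture medium. Normalization used DMSO and 10 uM staurosporine controls.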
In general terms: In qHTS, concentration-response curves come from the screen itself.

Assay [9] in a line: Cellular Toxicity (caspase-3) H-4-II-E (AID 663). Further: potency means the concentration at half of the fitted maximal effect.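 On caspase-3 activation: cells exposed to compound for 16 hr before readout.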 The conditions noted are these: H-4-II-E rat hepatoma; Potency: caspase-3 activation; series mostly up to 92.2 µM. The gist of the method:
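H-4-II-E rat hepatoma, 1500 cells/well, 5 hr settle at 37 °C; compound 16 hr, 37 °C, complete medium; Caspase-Glo 3/7, 20 min RT; luminescence. DMSO = 0%, 100 uM tamoxifen = 100%; Hill-equation AC50.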

For assay [10], the target named is 3',5'-cyclic-AMP phosphodiesterase 4B (Homo sapiens) (UniProt Q07343). Put plainly: qHTS Assay for Inhibitors of PDE-IV (AID 607; active means well fitted activation curve with a large enough effect in the main read-out, with a control signal flat, not every such curve was filed as active). The conditions noted are these: HEK293 ACTOne CNG channel cells, membrane potential fluorescence; series mostly up to 22.9 µM. In short, it runs like this:
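ACTOne HEK293 cells carry a modified cAMP-gated CNG channel and express endogenous PDE4; plated 1000 cells/well, compounds up to 22.9 uM final. Membrane-potential dye fluorescence (ex 535/em 590) was read; parental cells received 10 uM forskolin + 100 uM RO 20-1724.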

3',5'-cyclic-AMP phosphodiesterase 4B (Homo sapiens), sequence (Q07343 whole entry, looked up): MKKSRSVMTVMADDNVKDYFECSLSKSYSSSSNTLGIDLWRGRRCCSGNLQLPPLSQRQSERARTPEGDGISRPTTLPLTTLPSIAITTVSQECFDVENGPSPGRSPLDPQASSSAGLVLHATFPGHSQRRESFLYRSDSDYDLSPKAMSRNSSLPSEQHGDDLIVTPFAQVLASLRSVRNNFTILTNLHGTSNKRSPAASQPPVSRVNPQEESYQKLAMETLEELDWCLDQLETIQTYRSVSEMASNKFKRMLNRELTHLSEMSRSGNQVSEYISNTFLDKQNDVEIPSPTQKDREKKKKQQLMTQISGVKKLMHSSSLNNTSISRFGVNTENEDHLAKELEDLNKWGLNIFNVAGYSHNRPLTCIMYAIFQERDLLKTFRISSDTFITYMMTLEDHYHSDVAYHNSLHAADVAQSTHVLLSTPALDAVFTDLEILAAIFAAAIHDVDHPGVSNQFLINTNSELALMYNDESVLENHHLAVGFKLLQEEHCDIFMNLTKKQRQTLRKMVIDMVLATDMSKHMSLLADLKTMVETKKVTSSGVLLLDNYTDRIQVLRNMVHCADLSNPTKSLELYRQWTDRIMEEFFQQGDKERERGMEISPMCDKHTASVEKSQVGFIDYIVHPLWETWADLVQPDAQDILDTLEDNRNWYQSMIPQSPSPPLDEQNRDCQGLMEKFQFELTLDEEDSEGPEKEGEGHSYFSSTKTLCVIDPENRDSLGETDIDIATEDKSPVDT

In the case of `O=C(CCl)c1ccc(Cl)cc1Cl`, the Potency result in [1] and in assay [7] was “inactive” throughout. Besides, the Potency in [2] was 251 nM (active); in [4], 2510 nM (active); in [8], 1580 nM (active). For the same compound, the outcome in assay [3], in [5] and in assay [6] was inactive.

Regarding `COP(=O)(OC)OC=C(Cl)Cl`, the Potency entry in assay [1], in assay [2], in assay [4], in [7], in assay [8] and in assay [9] was “inactive” each time. Further, the outcome in assay [3], in assay [5] and in [6] was inactive.

With `CN1[C@@H]2CC[C@H]1CC(OC(=O)c1cc(Cl)cc(Cl)c1)C2` (some centres undefined), the outcome in [10] was inactive.

`C[C@H](N)[C@H](O)c1ccc(O)c(O)c1`: in [10], the outcome was inactive.

Take `Oc1c(Br)cc(Br)cc1Br`: the Potency result in assay [1], in [4], in assay [7], in assay [8] and in assay [9] was “inactive” each time. Moreover, the compound was classed as inactive in assay [3], in assay [5] and in assay [6].

Regarding `CN(C)C(=S)SSC(=S)N(C)C`, the Potency entry in [1], in assay [4], in assay [8] and in assay [9] was “inactive” each time. Also, the Potency is 63.1 nM (active) in assay [2] and 398 nM (active) in assay [7]. Also, the call in [3], in assay [5] and in assay [6] was inactive.

For the compound `CC(C)[N+](C)(CCC(C(N)=O)(c1ccccc1)c1ccccc1)C(C)C`, the call in assay [10] was inactive.

Turning to `C[C@@H]1C[C@@H]([C@H](O)CC2CC(=O)NC(=O)C2)C(=O)[C@@H](C)C1`, the Potency result in assay [1], in [4], in assay [7] and in assay [8] was “inactive” throughout. The call in [3], in [5] and in assay [6] was inactive. For the same compound, the Potency in [9] is 15800 nM (active).

Take `NC(=O)CN1CCCC1=O`: in assay [10], the result was inactive.

Consider `c1ccc2nc(N3CCNCC3)ccc2c1`, for which the compound was classed as inactive in [10].

As to `OC(c1ccccc1)(c1ccccc1)C1CCNCC1`, in assay [10], the outcome was inactive.

Turning to `COc1ccc(C(=O)N2CCCC2=O)cc1`, the compound was called inactive in [10].

In the case of `COc1ccc(CN2CCNCC2)c(OC)c1OC`, the compound was called inactive in [10].

As for `CCCCCCCCCCCC[N+](C)(C)CCOc1ccccc1`, the Potency in assay [1] was 39800 nM (active). Besides, in assay [3], the call was inactive. In addition, the Potency result in assay [4] and in assay [7] was “inactive” throughout.

(Values after PubChem BioAssay (NCATS).)
